Compounds with a hit are over-represented: about 12% of the library has one in this group of screens.
SARS PLP yeast: blocks SARS-CoV papain-like protease in a yeast assay; S. cerevisiae expressing SARS-CoV PLpro, growth rescue; Potency, µM (series often up to 32.9 µM), for the others: at the highest dose activity, positive = growth rescue, actives largely listed as activators; 330,000 compounds, 0.19% hits; AID 485353; calls by dose curve; also: 0% is about no effect; nearly all actives have a fitted effect of over 55% in size
Pf growth 48h: inhibits P. falciparum growth in the first generation, 48 h; Potency, µM (titrated, usually from 28.7 µM), for inactives: at the top dose activity change, negative = inhibition, actives largely listed as inhibitors; 310,000 compounds, 5.9% hits; P. falciparum luciferase growth in erythrocytes, 48 h; also: % is scaled to controls: 0 for no effect and ±100 for the full control effect
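Luciferase-expressing parasites in RBCs, 2% Hct / 0.1% parasitemia final; RPMI 1640 + 0.5% Albumax; 37 C, 5% CO2, one generation; luminescence read-out, lower signal = inhibition.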
Sm TGR inh: inhibitors of Schistosoma mansoni thioredoxin glutathione reductase; Q962Y6; 360,000 compounds, 3% hits; Potency, µM (titrated, usually from 114 µM), for inactives: at the top dose activity change, negative = inhibition, hits mostly inhibitors; purified TGR, DTNB reduction, TNB absorbance 405 nm; also: % is scaled to controls: 0 for no effect and ±100 for the full control effect; nearly all actives have a fitted effect of over 60% in size
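First, TGR (20 nM dispensed) and NADPH were mixed with compound. Second, a 15 min room-temperature incubation followed. Third, further NADPH and then DTNB were added to start the reaction. Finally, TNB absorbance was monitored kinetically.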
Pf growth 96h: inhibits malaria parasite growth, 96 h; Potency, µM (doses to about 28.7 µM), for inactives: at the top dose activity change, negative = inhibition, actives largely listed as inhibitors; 320,000 compounds, 6.9% hits; P. falciparum luciferase reporter growth, 96 h; AID 504834; also: % is scaled to controls: 0 for no effect and ±100 for the full control effect
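P. falciparum expressing integrated firefly luciferase grown in erythrocytes (2% hematocrit, 0.05% parasitemia final) with compounds for 96 hours at 37 C, 5% CO2. Growth inhibition read as loss of luminescence after adding luciferase detection reagent.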
* hit, by the source's call; ? = inconclusive; · = not tested or not shown; [ ] = dose if it differs, or a comment. Unless noted, calls follow the shape of the dose curve; as a rule, active = well fitted curve in the direction sought with a large enough effect; inconclusive = small, poorly fitted or top-dose-only effect, or another doubt; inactive = no such curve, though single readings can be large; an effect the other way counts as inactive or inconclusive. Potency is read from the fitted curve at half-maximal effect.

SMILES	SARS PLP yeast	Pf growth 48h	Sm TGR inh	Pf growth 96h
CCOC(=O)c1c(C)[nH]c(C)c1S(=O)(=O)N(C)CC(=O)Nc1ccccc1OC	-3.1%	10.4µM*	-21.8%	?
CCC1CN(C(=O)N2CCC(C(=O)NCc3ccc(C)o3)CC2)c2ccccc2O1 (configuration not stated)	2.2%	-4.4%	5.1%	9.28µM*
COc1ccccc1NC(=O)CCn1cnc2ccccc2c1=O	-3.0%	4.9%	-2.3%	38.2%
C=CCn1c(O)c(N=NC(=O)CNC(=O)Cc2ccccc2)c2ccccc21	8.2%	5.0%	-3.2%	85.2%
CCCS(=O)(=O)c1c(S(=O)(=O)CCC)c2c(N)cccn2c1C(=O)c1ccccc1	0.9%	·	50.1µM*	?
Cc1ccc(C)n1CCN1CCN(C(=O)CSc2nc3ccccc3nc2N2CCOCC2)CC1	5.8%	11.7µM*	-34.4%	-1.3%
Cc1ccc2[nH]c3nc(N/N=C/c4cccc(O)c4)nnc3c2c1	3.7%	110.8%	-21.1%	?
COc1ccc(S(=O)(=O)N2CCN(Cc3ccc4c(c3)OCO4)CC2)cc1OC	·	·	0.0%	·
CCCCNC(=O)C1CCN(c2nc3ccccc3nc2C(F)(F)F)CC1	·	·	4.1%	·
COc1cc(NC(=O)c2csc(-c3ccncc3)n2)cc(C(=O)Nc2cccc(C(F)(F)F)c2)c1	-8.9%	?	-2.3%	5.22µM*
Cc1cccc2sc(NC(=O)c3ccc(Cl)s3)nc12	1.4%	·	6.8%	13.1µM*
COc1cccc(Nc2nc(N)nc(CCl)n2)c1	-0.6%	?	20µM*	?
CCOC(=O)c1c(C)nn(-c2ccc(NC(=O)c3c(C)noc3C)cc2)c1C	0.3%	-6.3%	15.4%	-6.3%
O=C(NC(=S)NCc1ccco1)c1cccc(Cl)c1	-6.6%	?	?	69.0%
CC(C)Sc1nc(SCC(=O)NCc2ccco2)c2c3c(sc2n1)COC(C)(C)C3	4.0%	?	28.2µM*	2.62µM*
COc1cccc(OC)c1C(=O)N1CCN(C(=O)c2ccc(-c3ccccc3)cc2)CC1	5.7%	?	3.9%	?
COc1ccc(C(NC(=O)/C=C/c2ccco2)c2ccc(OC)c(OC)c2)cc1 (configuration not stated)	13.9%	-27.2%	25.1µM*	?
COc1cc(C)nc(N2CCC(C(N)=O)CC2)n1	7.7%	9.2%	18.5%	9.28µM*
CCOC(=O)c1c(-c2ccc(C)o2)csc1NC(=O)CN1CCOCC1	-9.4%	·	22.4µM*	?
CC(=NCC1CCCO1)c1c(O)n(C2CCCCC2)c(=O)[nH]c1=O (configuration not stated)	-1.2%	-14.0%	-7.6%	-20.5%
COc1cc(/C=C2/C(=O)NC(=O)N(c3ccc(C)cc3)C2=O)cc(OC)c1OC	1.7%	1.8%	?	3.1%
O=C(CSc1ccc(F)cc1)Nc1cccc(S(=O)(=O)N2CCOCC2)c1	-6.8%	·	·	·
COc1ccc(C(=O)C[n+]2ccc3ccccc3c2C)cc1	-1.8%	?	2.6%	?
NC(=O)Nn1c(CCC(=O)O)ccc1-c1ccc(Br)cc1	0.5%	8.0%	14.1µM*	1.5%
CC(C)C(NC(=O)/C(=C\c1ccco1)NC(=O)c1ccco1)C(=O)O (configuration not stated)	7.1%	-16.6%	?	?
SMILES	SARS PLP yeast	Pf growth 48h	Sm TGR inh	Pf growth 96h
CCOc1cc(C(=O)NC)cc(Br)c1OC	-0.8%	11.0%	·	-24.5%
COc1ccc(CCNC(=S)N2CCN(S(=O)(=O)c3ccccc3)CC2)cc1	5.8%	10.4µM*	0.8%	?
COc1cc(C(=O)N/C(=C\c2cn(C)c3ccccc23)C(=O)NCCCO)cc(OC)c1OC	1.1%	18.9%	6.8%	?
O=C(CSc1nnc(Cc2cccs2)n1-c1ccccc1)NCc1ccc2c(c1)OCO2	-2.4%	-21.2%	-15.7%	·
O=C(NCc1ccc(OC(F)(F)F)cc1)C1CC(c2c(Cl)cccc2Cl)=NO1 (configuration not stated)	-2.1%	1.31µM*	0.0%	36.4%
CCCOc1ccc(CN(C(=O)Cc2coc3ccc(CC)cc23)C2CCS(=O)(=O)C2)cc1 (configuration not stated)	·	·	-4.2%	·
Cn1nc(C(F)(F)F)c(-c2ccc(Br)cc2)c1NC(=O)c1ccco1	-9.7%	?	5.5%	?
O=C(CNC(=O)c1ccccc1)OCc1cc(=O)n2nc(C3CC3)sc2n1	·	·	-2.7%	·

Screens: PubChem BioAssay, National Center for Advancing Translational Sciences (NCATS)
